From ChEMBL document CHEMBL4513146, “CO-ADD screening of Karazin Kharkiv National University (Ukraine) compounds”
Potency and affinity values are given separately.

The compounds below were run on Staphylococcus aureus. Settings: Concentration 32 ug.mL-1;; ASSAY_TEST Inhibition of Bacterial Growth; detection method Absorption (OD600); MEDIA CAMHB; plate type 384well; NBS; CORNING #3640; time 18 hr.

**Q.** With `O=c1c2nn(Cc3ccccc3Cl)c(=O)n2ccn1-c1ccccc1` as the compound, how does the Inhibition read?
**A.** -1.67%

**Q.** Which Inhibition does the source give for `CCOc1ccc(NC(=O)Cn2nc3ccc(SCc4ccc(Cl)cc4)nn3c2=O)cc1` here?
**A.** 5.28%

**Q.** For `COC(=O)c1ccccc1NC(=O)Cn1nc2c3cc(-c4ccc(Cl)cc4)nn3ccn2c1=O`, which Inhibition is on record?
**A.** 10.87%

**Q.** `COc1cccc(-n2ccn3c(SCC(=O)c4cccc(Cl)c4)nnc3c2=O)c1` was tested. Which Inhibition did it give?
**A.** -1.54%

**Q.** Which Inhibition does the source give for `Cc1c(Cl)cccc1NC(=O)Cn1nc2c3c4c(sc3ncn2c1=O)CCCCC4` here?
**A.** 3.69%

**Q.** How did the Inhibition turn out when `O=c1n(Cc2c(F)cccc2Cl)nc2ccc(-c3ccccc3)nn12` was run?
**A.** 7.33%

**Q.** Which Inhibition does the source give for `COc1cccc(-n2ccn3c(SCC(=O)Nc4cc(F)ccc4F)nnc3c2=O)c1` here?
**A.** 11.04%

**Q.** With `COc1ccc(Cl)cc1NC(=O)Cn1nc2c3cc(-c4ccc(C)cc4)nn3ccn2c1=O` as the compound, how does the Inhibition read?
**A.** 13.21%

**Q.** For `CSc1cccc(NC(=O)Cn2c(=O)c3nnc(C(C)C)n3c3ccccc32)c1`, which Inhibition is on record?
**A.** 14.38%

**Q.** Which Inhibition does the source give for `CCCNC(=O)Cn1nc2nc(Nc3ccc(F)cc3)ccn2c1=O` here?
**A.** 8.25%

**Q.** How did the Inhibition turn out when `CC(=O)c1ccc(NC(=O)Cn2nc3ccc(Sc4ccccc4)nn3c2=O)cc1` was run?
**A.** 5.54%

**Q.** How did the Inhibition turn out when `Cc1ccccc1NC(=O)Cn1nc2c(SC3CCCCC3)nccn2c1=O` was run?
**A.** 1.84%

**Q.** For `COc1cccc(CN(c2ccc(F)cc2)S(=O)(=O)c2cccn3cnnc23)c1`, which Inhibition is on record?
**A.** -5.01%

**Q.** `CCOc1ccc(NC(=O)Cn2nc3c(Oc4ccc(C)cc4)nccn3c2=O)cc1` was tested. Which Inhibition did it give?
**A.** 5.72%

**Q.** Which Inhibition does the source give for `O=C(Cn1nc2c(N3CCSCC3)nc3ccccc3n2c1=O)NCc1ccccc1` here?
**A.** 1.1%

**Q.** Which Inhibition does the source give for `O=C(Cn1nc2c3cc(-c4ccc(F)cc4)nn3ccn2c1=O)Nc1ccc(Br)cc1` here?
**A.** -9.12%

**Q.** How did the Inhibition turn out when `COc1ccc(-c2cc3c4nnc(SCC(=O)Nc5ccc(OC)c(Cl)c5)n4ccn3n2)cc1` was run?
**A.** 3.66%

**Q.** `O=c1n(Cc2ccccc2F)nc2ccc(S(=O)(=O)N3CCCCCC3)cn12` was tested. Which Inhibition did it give?
**A.** 2.98%

**Q.** Which Inhibition does the source give for `CCCCN(C)c1ccc2nnc(CCc3nc(-c4cc(OC)cc(OC)c4)no3)n2n1` here?
**A.** -6.16%

**Q.** `Cc1ccc(NC(=O)Cn2nc3c(N4CCCC(C)C4)nccn3c2=O)cc1C` (stereo not given) was tested. Which Inhibition did it give?
**A.** -5.07%

**Q.** For `CCCCOc1ccc(-c2cc3c4nnc(SCC(=O)Nc5ccccc5F)n4ccn3n2)cc1`, which Inhibition is on record?
**A.** -0.1%

**Q.** How did the Inhibition turn out when `O=C(CSc1nc2ccccc2n2cnnc12)Nc1ccc2c(c1)OCO2` was run?
**A.** 4.59%

**Q.** Which Inhibition does the source give for `COc1ccc(-c2cc3c4nn(CC(=O)NCc5ccc(Cl)cc5)c(=O)n4ccn3n2)cc1` here?
**A.** 12.72%

**Q.** Which Inhibition does the source give for `CCc1ccccc1Sc1nccn2c(=O)n(CC(=O)Nc3ccc(C)cc3C)nc12` here?
**A.** 10.48%

**Q.** Which Inhibition does the source give for `CCN(CCCNC(=O)CCc1nnc2ccc(-c3ccc(C)c(C)c3)nn12)c1ccccc1` here?
**A.** -5.09%

**Q.** `COc1ccc(-n2ccn3c(-c4ccc([N+](=O)[O-])cc4)nnc3c2=O)cc1` was tested. Which Inhibition did it give?
**A.** 12.69%

**Q.** With `COc1ccc(NC(=O)Cn2nc3ccc(-c4ccc(Cl)cc4)nn3c2=O)cc1OC` as the compound, how does the Inhibition read?
**A.** -0.18%

**Q.** Which Inhibition does the source give for `Cc1ccc(NC(=O)Cn2nc3cc(C)nc(Nc4ccc(F)c(C)c4)n3c2=O)cc1` here?
**A.** 11.03%

**Q.** For `Cc1ccc(-c2cc3c4nn(CC(=O)Nc5ccc(Br)cc5)c(=O)n4ccn3n2)cc1C`, which Inhibition is on record?
**A.** 0.82%

**Q.** For `O=c1c2nnc(SCc3cccc(C(F)(F)F)c3)n2ccn1-c1ccc(Br)cc1`, which Inhibition is on record?
**A.** 11.27%

**Q.** `Cc1ccc(-c2cc3c4nn(CC(=O)Nc5ccccc5Cl)c(=O)n4ccn3n2)cc1` was tested. Which Inhibition did it give?
**A.** 2.52%

**Q.** For `O=C(Cn1nc2c(Sc3cccc(F)c3)nccn2c1=O)N1CCN(c2ccccc2)CC1`, which Inhibition is on record?
**A.** 1.07%

**Q.** `O=c1c2nnc(SCc3ccc(Cl)cc3)n2ccn1-c1ccc(F)c(F)c1` was tested. Which Inhibition did it give?
**A.** 4.12%

**Q.** With `O=C(Cn1nc2c3cc(-c4ccc(Cl)cc4)nn3ccn2c1=O)N1CCN(c2ccccc2)CC1` as the compound, how does the Inhibition read?
**A.** 8.68%

**Q.** How did the Inhibition turn out when `COc1cc(NC(=O)Cn2nc3ccc(SC4CCCCC4)nn3c2=O)cc(OC)c1` was run?
**A.** -2.94%

**Q.** With `Cc1ccc(Oc2nccn3c(=O)n(CC(=O)Nc4ccc(F)cc4F)nc23)cc1` as the compound, how does the Inhibition read?
**A.** 19.59%

**Q.** With `O=C(Cn1nc2c(=O)n(-c3ccc(Br)cc3)ccn2c1=O)Nc1ccc(F)cc1F` as the compound, how does the Inhibition read?
**A.** 3.27%

**Q.** With `Cc1ccc(CNC(=O)Cn2nc3ccc(SC4CCCCC4)nn3c2=O)cc1` as the compound, how does the Inhibition read?
**A.** 11.69%

**Q.** For `C=Cc1ccc(CN(c2ccc(CC)cc2)S(=O)(=O)c2cccn3c(C)nnc23)cc1`, which Inhibition is on record?
**A.** 9.91%

**Q.** With `CC(C)CCn1c(=O)c2ccc(C(=O)NC3CCCCC3)cc2n2c(=O)n(CC#N)nc12` as the compound, how does the Inhibition read?
**A.** 5.76%
